The sequences below were run against Cic (Drosophila melanogaster, UniProt Q9U1H0 483-565) (assay: FP; 33 mM phosphate pH 7.0, 90 mM NaCl, 0.01% Tween 20, 0.1 mM DTT, 0.5% agarose; room temperature). Details: tags: N-GST (pGEX-6P-1, kept); dsDNA, one strand shown.

Sequence	binding signal	Kd [nM]
CGTTGAAGGGGGT	11.1 Kd / Kd of best base at the position	–
CGGTGAATGGGGT	2.27 Kd / Kd of best base at the position	–
TGTTGAATGGGGT	1.66 Kd / Kd of best base at the position	–
CGTTGAATGAGGT	2.2 Kd / Kd of best base at the position	–
CGTTGAACGGGGT	10.1 Kd / Kd of best base at the position	–
CGTTGACTGGGGT	3.64 Kd / Kd of best base at the position	–
CGTTGAATGGGTT	1.85 Kd / Kd of best base at the position	–
CGCTGAATGGGGT	3.22 Kd / Kd of best base at the position	–
CGTTGGATGGGGT	20.4 Kd / Kd of best base at the position	–
CGTTCAATGGGGT	1.93 Kd / Kd of best base at the position	–
GGTTGAATGGGGT	1.41 Kd / Kd of best base at the position	–
CGATGAATGGGGT	2.02 Kd / Kd of best base at the position	–
CGTTGAATGGAGT	1.79 Kd / Kd of best base at the position	–
CGTTGAATGCGGT	7.69 Kd / Kd of best base at the position	–
CGTTGAATGTGGT	4.08 Kd / Kd of best base at the position	–
CGTTGAATGGGGC	2.65 Kd / Kd of best base at the position	–
CGTTGCATGGGGT	17.1 Kd / Kd of best base at the position	–
CGTTGAATGGCGT	2 Kd / Kd of best base at the position	–
CTTTGAATGGGGT	1.85 Kd / Kd of best base at the position	–
AGTTGAATGGGGT	1.69 Kd / Kd of best base at the position	–

Sequence	binding signal	Kd [nM]
CGTTGAATGGTGT	2.29 Kd / Kd of best base at the position	–
CGTTGAAAGGGGT	8.64 Kd / Kd of best base at the position	–
CGTTGAATGGGGT	–	~34.1
CGTTGAATCGGGT	7.88 Kd / Kd of best base at the position	–
CGTCGAATGGGGT	12.4 Kd / Kd of best base at the position	–
CATTGAATGGGGT	1.53 Kd / Kd of best base at the position	–
CGTTGAATAGGGT	6.64 Kd / Kd of best base at the position	–
CGTTAAATGGGGT	3.06 Kd / Kd of best base at the position	–
CGTAGAATGGGGT	5.55 Kd / Kd of best base at the position	–
CGTTGAATGGGGG	2.15 Kd / Kd of best base at the position	–
CGTTGAATGGGCT	1.86 Kd / Kd of best base at the position	–
CGTTGAATGGGAT	1.93 Kd / Kd of best base at the position	–
CCTTGAATGGGGT	1.89 Kd / Kd of best base at the position	–
CGTTGTATGGGGT	5.33 Kd / Kd of best base at the position	–
CGTGGAATGGGGT	17.5 Kd / Kd of best base at the position	–
CGTTGATTGGGGT	8.11 Kd / Kd of best base at the position	–
CGTTGAATGGGGA	2.36 Kd / Kd of best base at the position	–
CGTTTAATGGGGT	4.43 Kd / Kd of best base at the position	–
CGTTGAGTGGGGT	7.68 Kd / Kd of best base at the position	–

From article PMC5913336, “True equilibrium measurement of transcription factor-DNA binding affinities using automated polarization microscopy”
